The full data set covers some 7,900 targets. This sample favours those with a hit. About 0.6% of all pairs of compound and target were hits. Values without a mark were called inactive.
Key:
Test in all cases: log2 fold change, soluble protein after heating vs DMSO (PISA); higher = thermal stabilisation; K562 cells, 10 uM, 30 min; active = over 0.2 and 3.5 SD of the protein, either way, in both replicates (recomputed)
[1] = compound: CN1CCN(CCOc2cc(OC3CCOCC3)c3c(Nc4c(Cl)ccc5c4OCO5)ncnc3c2)CC1 [saracatinib]
In short: (§1)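 K562 cells at 2×10^6 cells/mL were treated with 10 μM compound for 30 min. Aliquots were heated for 3 min across 48°C-58°C, pooled, and extracted in PBS with 0.5% NP-40 at 4°C; soluble protein was the supernatant after 21,000xg for 90 min. Soluble protein was quantified by TMTpro 16plex LC-MS/MS with channel sums equalised, and reported as log2 fold change in thermal stability against DMSO controls, with values from duplicates.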

[2] = compound: CN1CCN(c2nc(C3=C(c4c[nH]c5ccccc45)C(=O)NC3=O)c3ccccc3n2)CC1 [sotrastaurin]
In short: as §1

[3] = compound: CN1CC[C@H](c2c(O)cc(O)c3c(=O)cc(-c4ccccc4Cl)oc23)[C@H](O)C1 [alvocidib]
In short: as §1

[4] = compound: CN1CCc2c(c3ccccc3n2Cc2ccc(C(=O)NO)cc2)C1 [Tubastatin A]
In short: as §1

[5] = compound: CNC(=O)C1=CC=CC=C1NC2=NC(=NC=C2Cl)NC3=C(C=C(C=C3)N4CCOCC4)OC
In short: as §1

[6] = compound: CNC(=O)c1ccc(Nc2ncc(C(F)(F)F)c(NCc3nccnc3N(C)S(C)(=O)=O)n2)cc1 [defactinib]
In short: as §1

[7] = compound: CNCc1ccc(-c2[nH]c3cc(F)cc4c3c2CCNC4=O)cc1 [rucaparib]
In short: as §1

[8] = compound: CNc1nc(-c2ccc3c(N)n[nH]c3c2)cc(N2C[C@@H](C(=O)NC3CCCCC3)CC[C@H]2C)n1
In short: as §1

[9] = compound: COC(=O)N[C@@H](C)CNc1nccc(-c2cn(C(C)C)nc2-c2cc(Cl)cc(NS(C)(=O)=O)c2F)n1 [encorafenib]
In short: as §1

[10] = compound: COC(=O)[C@H](CCSC)NC(=O)C1=C(C=C(C=C1)NC[C@H](CS)N)C2=CC=CC=C2
In short: as §1

[11] = compound: COC1=CC=C(C=C1)CN2C=CC3=C2C=C(C=C3)C(=O)NO
In short: as §1

[12] = compound: CON(C)C(=O)N1N=C(c2cc(F)ccc2F)S[C@@]1(CCCN)c1ccccc1 [filanesib]
In short: as §1

[13] = compound: CO[C@H]1C[C@@H]2CC[C@@H](C)[C@@](O)(O2)C(=O)C(=O)N2CCCC[C@H]2C(=O)O[C@H]([C@H](C)C[C@@H]2CC[C@H](n3cnnn3)[C@H](OC)C2)CC(=O)[C@H](C)/C=C(\C)[C@@H](O)[C@@H](OC)C(=O)[C@H](C)C[C@H](C)/C=C/C=C/C=C/1C [zotarolimus]
In short: as §1

[14] = compound: COc1cc(C(=O)O)ccc1NC(=O)[C@@H]1N[C@@H](CC(C)(C)C)[C@](C#N)(c2ccc(Cl)cc2F)[C@H]1c1cccc(Cl)c1F [idasanutlin]
In short: as §1

[15] = compound: COc1cc(Nc2ncc3c(n2)-c2ccc(Cl)cc2C(c2c(F)cccc2OC)=NC3)ccc1C(=O)O [alisertib]
In short: as §1

[16] = compound: COc1cc2nc(-c3cc(F)ccc3O)nc(N[C@@H]3CNC[C@H]3C(C)(C)O)c2cc1OC
In short: as §1

[17] = compound: COc1cc2ncnc(Nc3ccc(F)c(Cl)c3)c2cc1OCCCN1CCOCC1 [gefitinib]
In short: as §1

[18] = compound: COc1cccc2cc(-c3nc([C@H]4CC[C@H](C(=O)O)CC4)n4ncnc(N)c34)[nH]c12
In short: as §1

[19] = compound: CS(=O)(=O)CCNCc1ccc(-c2ccc3ncnc(Nc4ccc(OCc5cccc(F)c5)c(Cl)c4)c3c2)o1 [lapatinib]
In short: as §1

[20] = compound: CS(=O)(=O)N1CCN(Cc2cc3nc(-c4cccc5[nH]ncc45)nc(N4CCOCC4)c3s2)CC1 [pictilisib]
In short: as §1

Sequence of UniProt P42229 (P42229 whole entry, looked up): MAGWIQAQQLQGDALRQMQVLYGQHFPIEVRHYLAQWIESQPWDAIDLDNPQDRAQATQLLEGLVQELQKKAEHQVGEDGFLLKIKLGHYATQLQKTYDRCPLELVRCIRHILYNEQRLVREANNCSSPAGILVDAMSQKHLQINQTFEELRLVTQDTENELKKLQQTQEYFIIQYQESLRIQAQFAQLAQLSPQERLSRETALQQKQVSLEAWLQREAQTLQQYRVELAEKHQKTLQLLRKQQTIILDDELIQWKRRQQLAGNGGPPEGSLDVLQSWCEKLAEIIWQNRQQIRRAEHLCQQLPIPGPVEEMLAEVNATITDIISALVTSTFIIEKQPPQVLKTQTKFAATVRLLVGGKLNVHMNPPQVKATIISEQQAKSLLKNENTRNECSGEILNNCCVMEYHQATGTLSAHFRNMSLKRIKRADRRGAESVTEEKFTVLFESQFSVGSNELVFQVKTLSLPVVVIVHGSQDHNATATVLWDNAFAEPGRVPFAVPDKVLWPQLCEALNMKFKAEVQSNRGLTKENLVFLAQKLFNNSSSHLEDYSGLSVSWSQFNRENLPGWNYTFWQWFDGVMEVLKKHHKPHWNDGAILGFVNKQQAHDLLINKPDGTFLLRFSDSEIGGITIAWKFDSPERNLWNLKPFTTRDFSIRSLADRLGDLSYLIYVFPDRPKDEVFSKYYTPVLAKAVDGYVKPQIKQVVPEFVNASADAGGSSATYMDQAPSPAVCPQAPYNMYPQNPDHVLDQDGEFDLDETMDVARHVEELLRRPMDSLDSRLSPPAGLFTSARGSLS
Sequence of UniProt P35610 (P35610 whole entry, looked up): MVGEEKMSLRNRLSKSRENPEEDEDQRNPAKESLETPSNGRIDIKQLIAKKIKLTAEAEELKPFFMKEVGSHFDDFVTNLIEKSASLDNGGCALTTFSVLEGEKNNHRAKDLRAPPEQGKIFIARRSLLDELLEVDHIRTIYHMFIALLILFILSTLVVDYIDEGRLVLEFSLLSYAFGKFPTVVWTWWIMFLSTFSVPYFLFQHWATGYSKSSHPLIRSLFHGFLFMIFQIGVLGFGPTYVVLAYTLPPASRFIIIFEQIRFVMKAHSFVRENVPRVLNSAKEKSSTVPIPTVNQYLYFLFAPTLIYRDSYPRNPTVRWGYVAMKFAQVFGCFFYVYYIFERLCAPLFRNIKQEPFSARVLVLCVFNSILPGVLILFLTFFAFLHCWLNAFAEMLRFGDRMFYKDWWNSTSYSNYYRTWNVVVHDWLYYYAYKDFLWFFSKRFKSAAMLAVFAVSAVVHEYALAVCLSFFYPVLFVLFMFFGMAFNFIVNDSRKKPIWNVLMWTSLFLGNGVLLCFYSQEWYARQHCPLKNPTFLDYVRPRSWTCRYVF
Sequence of UniProt Q7L7X3 (Q7L7X3 whole entry, looked up): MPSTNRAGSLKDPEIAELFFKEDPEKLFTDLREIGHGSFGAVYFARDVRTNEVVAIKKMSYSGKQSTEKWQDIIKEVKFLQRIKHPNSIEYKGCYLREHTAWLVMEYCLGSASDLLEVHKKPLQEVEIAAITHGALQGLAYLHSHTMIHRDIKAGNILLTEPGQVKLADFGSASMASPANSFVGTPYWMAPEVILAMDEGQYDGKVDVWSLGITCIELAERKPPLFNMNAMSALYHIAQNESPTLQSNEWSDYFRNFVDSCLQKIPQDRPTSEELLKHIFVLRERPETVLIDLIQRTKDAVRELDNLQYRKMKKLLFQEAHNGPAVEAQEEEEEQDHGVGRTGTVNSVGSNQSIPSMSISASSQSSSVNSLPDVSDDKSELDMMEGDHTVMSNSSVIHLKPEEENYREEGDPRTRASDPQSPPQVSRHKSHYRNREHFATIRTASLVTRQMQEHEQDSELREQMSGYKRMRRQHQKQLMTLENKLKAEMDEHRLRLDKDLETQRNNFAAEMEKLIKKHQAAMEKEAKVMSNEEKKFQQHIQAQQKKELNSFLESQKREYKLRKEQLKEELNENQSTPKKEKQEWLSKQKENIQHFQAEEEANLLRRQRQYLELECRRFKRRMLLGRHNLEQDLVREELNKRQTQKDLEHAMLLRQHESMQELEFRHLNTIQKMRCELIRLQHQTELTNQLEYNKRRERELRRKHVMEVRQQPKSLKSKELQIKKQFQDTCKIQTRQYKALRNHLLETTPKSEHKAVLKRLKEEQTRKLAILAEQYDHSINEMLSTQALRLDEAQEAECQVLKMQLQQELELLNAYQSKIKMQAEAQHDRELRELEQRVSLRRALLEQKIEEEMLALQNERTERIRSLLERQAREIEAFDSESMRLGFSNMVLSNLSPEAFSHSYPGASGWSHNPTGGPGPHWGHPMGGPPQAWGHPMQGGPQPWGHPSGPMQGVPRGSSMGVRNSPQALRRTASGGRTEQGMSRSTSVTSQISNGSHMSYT
Sequence of UniProt O14776 (O14776 whole entry, looked up): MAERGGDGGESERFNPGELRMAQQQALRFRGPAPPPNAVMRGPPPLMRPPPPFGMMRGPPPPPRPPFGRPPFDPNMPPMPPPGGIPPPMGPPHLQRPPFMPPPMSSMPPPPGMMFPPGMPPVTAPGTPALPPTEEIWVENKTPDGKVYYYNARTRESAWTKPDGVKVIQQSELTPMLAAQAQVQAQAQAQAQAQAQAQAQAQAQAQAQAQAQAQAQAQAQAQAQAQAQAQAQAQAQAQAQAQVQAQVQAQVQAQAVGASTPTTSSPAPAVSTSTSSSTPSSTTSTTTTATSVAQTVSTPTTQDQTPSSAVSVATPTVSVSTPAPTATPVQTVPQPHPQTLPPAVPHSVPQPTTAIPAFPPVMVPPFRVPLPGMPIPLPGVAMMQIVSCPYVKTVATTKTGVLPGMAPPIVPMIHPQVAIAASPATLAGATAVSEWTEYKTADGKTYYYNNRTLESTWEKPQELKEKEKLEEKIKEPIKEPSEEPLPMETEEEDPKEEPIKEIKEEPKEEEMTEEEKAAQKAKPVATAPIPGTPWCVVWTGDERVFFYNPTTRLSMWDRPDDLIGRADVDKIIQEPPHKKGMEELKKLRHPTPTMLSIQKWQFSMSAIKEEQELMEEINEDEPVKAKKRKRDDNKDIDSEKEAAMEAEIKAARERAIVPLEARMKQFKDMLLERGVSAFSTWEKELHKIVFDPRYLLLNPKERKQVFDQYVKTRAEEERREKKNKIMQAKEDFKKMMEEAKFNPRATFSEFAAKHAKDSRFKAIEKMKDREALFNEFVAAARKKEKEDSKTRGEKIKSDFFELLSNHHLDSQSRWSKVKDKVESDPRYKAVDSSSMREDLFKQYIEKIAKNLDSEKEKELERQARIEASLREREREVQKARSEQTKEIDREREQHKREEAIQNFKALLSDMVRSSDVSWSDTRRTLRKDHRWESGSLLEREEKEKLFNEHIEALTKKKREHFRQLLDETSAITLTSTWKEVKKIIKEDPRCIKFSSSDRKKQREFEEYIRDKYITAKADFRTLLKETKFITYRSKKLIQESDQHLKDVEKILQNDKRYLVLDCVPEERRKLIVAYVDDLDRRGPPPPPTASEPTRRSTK
Sequence of UniProt Q8IY18 (Q8IY18 whole entry, looked up): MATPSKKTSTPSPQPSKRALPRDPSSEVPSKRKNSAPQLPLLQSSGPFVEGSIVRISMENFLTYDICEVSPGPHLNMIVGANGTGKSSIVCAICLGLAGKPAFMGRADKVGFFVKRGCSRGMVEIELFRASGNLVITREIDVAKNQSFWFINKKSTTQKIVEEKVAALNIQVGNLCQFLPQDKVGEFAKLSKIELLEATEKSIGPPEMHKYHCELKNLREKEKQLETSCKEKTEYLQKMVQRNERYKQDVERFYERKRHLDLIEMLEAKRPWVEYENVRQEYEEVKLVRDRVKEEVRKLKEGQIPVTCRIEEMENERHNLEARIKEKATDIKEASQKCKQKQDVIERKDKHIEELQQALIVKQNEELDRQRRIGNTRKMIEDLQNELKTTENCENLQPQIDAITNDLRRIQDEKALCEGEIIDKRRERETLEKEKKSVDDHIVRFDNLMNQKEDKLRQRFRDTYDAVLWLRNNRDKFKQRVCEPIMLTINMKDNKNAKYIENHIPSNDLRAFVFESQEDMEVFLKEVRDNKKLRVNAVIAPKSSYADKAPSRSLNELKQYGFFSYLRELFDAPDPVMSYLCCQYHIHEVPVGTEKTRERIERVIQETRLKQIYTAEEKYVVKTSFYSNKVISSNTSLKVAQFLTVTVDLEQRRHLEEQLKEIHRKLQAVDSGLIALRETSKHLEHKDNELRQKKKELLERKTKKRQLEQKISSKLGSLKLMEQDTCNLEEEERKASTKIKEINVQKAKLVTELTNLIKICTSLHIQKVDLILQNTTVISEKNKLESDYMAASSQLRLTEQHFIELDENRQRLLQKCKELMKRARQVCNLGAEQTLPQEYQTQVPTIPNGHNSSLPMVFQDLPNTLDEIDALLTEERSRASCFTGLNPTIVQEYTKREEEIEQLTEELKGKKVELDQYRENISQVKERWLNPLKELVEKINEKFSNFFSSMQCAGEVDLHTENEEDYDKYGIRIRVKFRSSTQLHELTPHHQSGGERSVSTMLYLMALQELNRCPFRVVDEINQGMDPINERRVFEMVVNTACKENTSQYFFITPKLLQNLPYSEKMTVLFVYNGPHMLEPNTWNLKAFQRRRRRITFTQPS
Sequence of UniProt Q9UNL2 (Q9UNL2 whole entry, looked up): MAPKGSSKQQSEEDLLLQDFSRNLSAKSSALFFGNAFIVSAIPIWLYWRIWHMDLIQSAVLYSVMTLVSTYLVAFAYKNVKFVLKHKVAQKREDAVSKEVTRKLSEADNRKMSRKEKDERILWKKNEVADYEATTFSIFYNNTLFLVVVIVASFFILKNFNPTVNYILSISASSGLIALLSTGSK
Sequence of UniProt Q9Y5W9 (Q9Y5W9 whole entry, looked up): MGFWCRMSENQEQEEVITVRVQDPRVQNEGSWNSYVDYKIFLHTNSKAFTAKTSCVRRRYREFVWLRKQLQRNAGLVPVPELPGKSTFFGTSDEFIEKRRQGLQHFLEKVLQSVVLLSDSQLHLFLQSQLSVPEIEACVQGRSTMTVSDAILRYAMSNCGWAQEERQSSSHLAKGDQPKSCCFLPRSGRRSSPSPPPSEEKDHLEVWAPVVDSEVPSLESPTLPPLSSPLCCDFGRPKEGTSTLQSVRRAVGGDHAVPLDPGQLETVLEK

| Target | log2 fold change [1] | log2 fold change [2] | log2 fold change [3] | log2 fold change [4] | log2 fold change [5] | log2 fold change [6] | log2 fold change [7] | log2 fold change [8] | log2 fold change [9] | log2 fold change [10] | log2 fold change [11] | log2 fold change [12] | log2 fold change [13] | log2 fold change [14] | log2 fold change [15] | log2 fold change [16] | log2 fold change [17] | log2 fold change [18] | log2 fold change [19] | log2 fold change [20] |
| --- | --- | --- | --- | --- | --- | --- | --- | --- | --- | --- | --- | --- | --- | --- | --- | --- | --- | --- | --- | --- |
| TCERG1 (UniProt O14776) | -0.051 | -0.086 | -0.18 | 0.11 | -0.011 | -0.288 | -0.003 | 0.08 | 0.063 | -0.105 | 0.104 | -0.008 | 0.025 | -0.087 | 0.043 | 0.054 | 0.073 | -0.003 | -0.036 | 0 |
| SOAT1 (UniProt P35610) | 0.026 | -0.06 | -0.02 | -0.057 | 0.186 | -0.053 | -0.064 | 0.014 | 0.122 | 0.111 | 0 | -0.1 | 0.363 (active) | -0.184 | -0.02 | -0.118 | 0.137 | 0.045 | 0.068 | 0.067 |
| SSR3 isoform 2 (UniProt Q9UNL2) | 0.153 | 0.083 | -0.108 | -0.04 | 0.006 | -0.006 | -0.049 | -0.052 | 0.001 | 0.086 | -0.236 | -0.107 | 0.087 | 0.066 | -0.015 | -0.013 | 0.003 | 0.08 | 0.006 | -0.096 |
| SSRP1 (UniProt Q08945) | 0.01 | -0.049 | -0.157 | 0.099 | -0.052 | -0.23 (active) | -0.038 | -0.045 | 0.048 | -0.05 | 0.118 | 0.023 | 0.036 | -0.005 | -0.037 | -0.05 | 0.028 | -0.014 | 0.008 | -0.026 |
| STEAP3 isoform 2 (UniProt Q658P3) | -0.02 | -0.027 | -0.059 | -0.027 | -0.025 | -0.067 | 0.055 | -0.024 | 0.012 | 0.006 | -0.028 | -0.014 | -0.06 | -0.11 | -0.028 | 0.035 | -0.01 | 0.025 | 0.013 | 0.227 (active) |
| TARBP1 (UniProt Q13395) | 0.026 | -0.036 | -0.031 | -0.033 | 0.021 | -0.026 | 0.042 | -0.027 | -0.041 | 0.014 | -0.036 | -0.077 | 0.105 | -0.027 | 0.096 | 0.049 | -0.026 | -0.019 | -0.015 | -0.078 |
| SLC25A4 (UniProt P12235) | -0.022 | 0.029 | 0.068 | -0.138 | 0.044 | 0.012 | -0.061 | -0.026 | -0.001 | 0.019 | -0.012 | -0.024 | -0.018 | 0.003 | 0.014 | 0.039 | 0.006 | -0.012 | -0.026 | 0.115 |
| THYN1 (UniProt Q9P016) | -0.062 | -0.022 | -0.008 | -0.006 | 0.079 | -0.002 | 0.029 | 0.072 | 0 | -0.029 | -0.01 | -0.009 | 0.015 | -0.011 | -0.065 | 0.035 | 0.028 | -0.007 | -0.039 | -0.032 |
| TIPRL (UniProt O75663) | -0.028 | -0.056 | -0.119 | 0 | 0.009 | -0.049 | 0.013 | -0.001 | 0.035 | -0.014 | 0.011 | -0.063 | -0.013 | -0.104 | 0.014 | 0.043 | -0.034 | -0.009 | -0.009 | 0.034 |
| SSX2 (UniProt Q16385) | 0.017 | -0.028 | 0.024 | 0.062 | 0.066 | -0.114 | 0.025 | -0.078 | 0.021 | -0.012 | 0.083 | 0.009 | -0.014 | -0.021 | 0.035 | 0.025 | 0.032 | 0.004 | -0.011 | 0.064 |
| SPPL2B (UniProt Q8TCT7) | -0.009 | 0.074 | -0.02 | -0.031 | 0.026 | -0.014 | -0.036 | -0.06 | 0.029 | 0.069 | 0.025 | -0.223 | -0.016 | -0.01 | -0.113 | -0.05 | -0.061 | 0.084 | -0.002 | 0.292 (active) |
| TAOK1 (UniProt Q7L7X3) | 0.002 | -0.013 | -0.077 | 0.032 | -0.002 | -0.142 | 0.032 | 0.053 | -0.061 | -0.018 | -0.046 | 0.054 | -0.032 | 0.031 | 0.043 | -0.088 | 0.033 | 0.011 | 0.014 | -0.043 |
| SMC5 (UniProt Q8IY18) | -0.005 | -0.075 | 0 | -0.034 | 0.056 | -0.05 | 0.015 | -0.046 | -0.045 | -0.014 | -0.055 | 0.009 | -0.032 | -0.081 | 0.047 | 0.009 | 0.034 | 0.028 | 0.018 | 0.024 |
| SNX11 (UniProt Q9Y5W9) | -0.055 | -0.055 | -0.135 | -0.014 | 0.011 | -0.02 | -0.001 | 0.055 | -0.074 | 0.002 | 0.025 | -0.128 | 0.043 | -0.008 | -0.062 | -0.15 | -0.05 | 0.038 | 0.014 | -0.173 |
| STAT5A (UniProt P42229) | -0.093 | -0.14 | -0.151 | 0.088 | -0.001 | -0.273 | 0.006 | 0.054 | 0.088 | -0.059 | 0.034 | 0.018 | 0.094 | 0.032 | -0.056 | 0.009 | 0.047 | -0.128 | 0 | -0.096 |
| SPCS2 (UniProt Q15005) | -0.029 | -0.054 | -0.058 | -0.026 | 0.062 | -0.026 | -0.062 | 0.038 | 0.044 | 0.021 | 0.5 (active) | -0.061 | 0.018 | -0.039 | 0.008 | 0.092 | 0.03 | -0.021 | 0.002 | -0.006 |
